# From PubChem BioAssay AID624483 (NMMLSC, 2012)
# In all, about 360,000 compounds went through this assay and about 11,000 (3.1%) were called active. Inconclusive results (about 2%) are left out. The sample as a whole holds a higher share of actives than the screen did. A number with no mark means an inactive call. Cut-off read from the data, not from the text of the source: active = fluorescence intensity above about 16000; inconclusive = no clear call, values can overlap the other calls; inactive = below that.
# Test: compound fluorescence in toxin protease inhibitor counterscreen, primary screen, artefact control for toxin protease inhibitor project, biochemical, multiplex microsphere, HTS (AID 624483)
# Settings: compound autofluorescence counterscreen, microsphere flow cytometry; hits give high values
row,SMILES,fluorescence intensity
1,COc1ccc(/C(O)=C2/C(=O)C(=O)N(CCCN(C)C)C2c2ccccc2)cc1OC (stereo not drawn),21200 (active)
2,CCCCc1c(-c2ccc(Br)cc2)ncn1CCc1ccccc1OC,5930
3,CCc1ccc(NC(=O)CSc2nc3ccccc3c(=O)n2CCN2CCOCC2)cc1,23500 (active)
4,Cc1nnsc1S(=O)(=O)Cc1ccccc1Cl,22200 (active)
5,c1ccc2cc3[nH]c(CN4CCCCC4)nc3cc2c1,5430
6,COc1ccccc1CC(=O)Nc1ccc(S(=O)(=O)N2CCCC2)cc1,4360
7,S=C(NCCCc1cnc[nH]1)NCCCN(Cc1ccc(Cl)c(Cl)c1)c1ccc(Br)cn1,3910
8,COC(=O)c1ccccc1NC(=O)C1CC(=O)N(c2ccc(OC)cc2)C1 (stereo not drawn),3990
9,CCOC(=O)Nc1ccc2c(c1)N(C(=O)CN1CCN3CCCC3C1)c1ccccc1CC2 (stereo not drawn),18500 (active)
10,CCOC(=O)C1CCN(C(=O)Cc2c(C(=O)O)[nH]c3ccccc23)CC1,24500 (active)
11,CCN(CC(=O)NCCc1ccccc1)S(=O)(=O)c1ccccc1,5110
12,COCCNc1ncnc2c1ncn2[C@H]1CN(Cc2ccc(OC)cc2)C[C@@H](CO)O1,2990
13,CCCCC[C@H](C)N1C[C@@H](COCc2ccccc2)Oc2cc(N3CCC[C@@H]3CO)ccc2S1(=O)=O,5890
14,COc1ccccc1C(=O)C(O)c1ccccc1OC (stereo not drawn),20300 (active)
15,COC1=CC(=O)OC(c2ccc(OC)cc2)C1 (stereo not drawn),3440
16,CN(CCO)C(=O)c1nc[nH]c1C(=O)N(C)Cc1ccccc1,6070
17,NC(c1csc(NC(=O)Nc2cccc(C(F)(F)F)c2)n1)C1CCCCC1 (stereo not drawn),2870
18,Cc1ccc(Oc2ccc3c(c2)C(=O)N(c2cccc4cccnc24)C3=O)cc1,21000 (active)
19,COc1ccc([C@H]2CC(=O)C[C@@H](CCn3cc(CC4CCCC4)nn3)O2)cc1,5900
20,CCOc1cccc(OCCCOc2cccc3cccnc23)c1,2100
21,COc1ccc(CCNC(=O)c2c(C)nn(-c3ccccc3)c2Cl)cc1,5520
22,COc1ccc(OC(C)C(=O)Nc2cccnc2)cc1 (stereo not drawn),23000 (active)
23,C=C(C)C1CC=C(C)/C(=N\NC(=O)CNc2ccccc2OC)C1 (stereo not drawn),2580
24,CCOC(=O)N1CCC(O)(c2cc(C)c(C)cc2C)CC1,23000 (active)
25,O=C(Nc1ccc(Cl)cc1)c1cc2nc(C3CC3)cc(C(F)(F)F)n2n1,11300
26,CS(=O)(=O)N(CC(=O)N1CCOCC1)c1cccc(Cl)c1Cl,4130

row,SMILES,fluorescence intensity
1,Cc1occc1C(=O)Nc1cccc(Cn2cccn2)c1,16800 (active)
2,CC(C)C1C(=O)N(Cc2cn(CCC3OCCO3)nn2)CCS(=O)(=O)N1Cc1ccc(-c2ccccc2C(F)(F)F)cc1 (stereo not drawn),5850
3,Cc1cccc(OCc2nnc(SCn3nnc4ccccc4c3=O)o2)c1,4060
4,CCc1ccc(OC2(C)CCN(CCOc3ccc(C)cc3)C2)cc1 (stereo not drawn),3880
5,Cc1nnc(Sc2nc3c(c(=O)[nH]c(=O)n3C)n2Cc2ccccc2)s1,5620
6,Cc1ccc(-c2cnc(C(O)c3cc(Cl)cc(Cl)c3)[nH]2)cc1 (stereo not drawn),2960
7,Cn1c(=O)c2c(nc(N/N=C/c3cccs3)n2Cc2ccc(Br)cc2)n(C)c1=O,2410
8,O=C(c1c(F)cccc1Cl)N1CCN(c2ccccn2)CC1,6090
9,CCn1c(SCC(=O)Nc2sc(C)c(C)c2C#N)nnc1C1CC1,4370
10,COc1cc(F)ccc1-c1cc(C(=O)NCC2CCCCC2)[nH]n1,3000
11,CCS(=O)(=O)Nc1ccc(C2=NN(C(C)=O)C(c3cccs3)C2)cc1 (stereo not drawn),2400
12,COC(=O)c1ccc2nc(-c3ccc(F)cc3)c(Cc3ccc(C)cc3)n2c1,7460
13,CC1(C(=O)NS(=O)(=O)c2ccc(Cl)cc2)CCN1C(=O)CC1CCCC1 (stereo not drawn),3020
14,Cc1cccc(N2CCN(c3ccc(C(N)=O)cc3[N+](=O)[O-])CC2)c1C,4080
15,CC1Cc2ccccc2N1C(=O)CSc1nc2ccccc2o1 (stereo not drawn),16300 (active)
16,C/C(=N\c1nc2ccccc2n1C)c1cc(Cl)ccc1O,3250
17,COc1ccc(S(=O)(=O)NCc2ccc(C(=O)N(C)Cc3ccco3)cc2)cc1,10900
18,COc1ccc(N2CCN(CCNC(=O)Nc3cc(Cl)ccc3Cl)CC2)cc1,3500
19,CSc1ncnc2c1ncn2CCCNCC1CCCCC1,3580
20,O=C(/C=C\NCC(=O)c1ccccc1)c1ccccc1,21800 (active)
21,Cc1occc1C(=O)N/N=C/c1ccc(-c2cccc([N+](=O)[O-])c2)o1,6020
22,O=C(C(Cl)Cl)N1CCN(c2ccccn2)CC1,2340
23,COc1ccc(COC[C@H](CC(C)C)N2CCN(C(=O)c3cccc(C(F)(F)F)c3)CCC2=O)cc1,4210
24,CCNC(=O)C1CCCN(C(=O)c2ccc(OC)cc2OC)CC1 (stereo not drawn),2850
25,COc1ccc(NC(=O)CN(C)S(=O)(=O)c2ccccc2)cc1OC,16600 (active)
26,CCCNC(=O)C1(C)CCN(C(=O)c2ccc(F)cc2Cl)C1 (stereo not drawn),2840

row,SMILES,fluorescence intensity
1,COc1ccc(NC(=O)COC(=O)C2COc3ccccc3O2)cc1 (stereo not drawn),3930
2,CCOC(=O)C1CCCN(C(=O)c2cc(-c3cccs3)oc2C)CC1 (stereo not drawn),2870
3,Clc1ccccc1SCc1nc2ccccc2[nH]1,24700 (active)
4,Cn1c(=O)c2c(nc(Br)n2CCSc2nc3ccccc3o2)n(C)c1=O,20900 (active)
5,Cc1ccccc1CS(=O)(=O)CC1(O)CCN(C(=O)c2cccc(C(F)(F)F)c2)CC1,20100 (active)
6,CCOC1=C2CN(S(=O)(=O)c3ccc(C)cc3)[C@H](c3cccs3)C[C@H]2[C@H]2C(=O)N(c3ccccc3)C(=O)[C@H]2C1,6240
7,Cc1ccccc1CN1C(=O)c2ccccc2Sc2ccc(C(=O)NCCCN3CCOCC3)cc21,4180
8,CNc1nc2c(C)cccn2c(=O)c1C=Nc1ccc(OC)cc1,4140
9,OC(c1nc2ccc(F)cc2[nH]1)C(O)c1nc2ccc(F)cc2[nH]1 (stereo not drawn),3790
10,O=C(OCCN1C(=O)c2ccccc2C1=O)Oc1ccccc1,4060
11,CN(C)C(CNC(=O)CCCOc1ccccc1)c1ccco1 (stereo not drawn),22900 (active)
12,Cc1cccc(-c2cnc(C(O)c3cc(C)cc(C)c3)[nH]2)c1 (stereo not drawn),3860
13,CC1(C)OC(=O)C2=C(C[C@@H](C3CCCC3)O[C@@H]2c2ccc(Cl)cc2)O1,6120
14,Cn1c(-c2ccc(F)cc2)cnc1SCC(=O)NCc1ccco1,9840
15,CCOC(=O)C1CCN(S(=O)(=O)c2cc(F)ccc2OC)CC1,4720
16,COc1cccc(C(NC(C)=O)c2nc(-c3ccccc3OC)cs2)c1 (stereo not drawn),3680
17,COc1ccc(OCCCCN2CCC(C)CC2)cc1,3010
18,O=C(c1ccc(F)cc1)N1CCC(C(=O)N2CCN(S(=O)(=O)c3ccccc3Br)CC2)CC1,6500
19,C[C@H](NC(=O)C1CCN(S(=O)(=O)c2ccccc2)CC1)C(=O)NCc1ccccc1,5500
20,Cc1nc(C(F)(F)F)ccc1C(=O)N1CCC1(C)C(=O)NS(=O)(=O)c1ccc(F)cc1F (stereo not drawn),3750
21,CSc1ccc(CNC(=O)C2(C)CCCN2C)cc1 (stereo not drawn),3920
22,CCOC(=O)[C@]12CCC=C1N(Cc1ccco1)C(=O)[C@H](CC(=O)NCc1cccc(C(F)(F)F)c1)C2,4290
23,O=C(NCc1ccccc1)C1c2ccccc2OCC(=O)N1C1CC1 (stereo not drawn),5460
24,CCC1=[N+]([O-])C(C)(/C(C)=N\O)N(O)C1(C)C (stereo not drawn),9530
25,COc1ccc(OCCCC(=O)OC(C)C(=O)Nc2ccccc2[N+](=O)[O-])cc1 (stereo not drawn),3940
26,CN1C(=O)C2(OCCCO2)c2cc(Cl)ccc21,3420

row,SMILES,fluorescence intensity
1,C[C@H]([C@@H](O)[C@@H](O)[C@@H](C)C(C)(C)C)[C@H]1CC[C@H]2C3CC[C@H]4C[C@H](OS(=O)(=O)O)[C@@H](OS(=O)(=O)O)C[C@]4(C)[C@H]3CC[C@]12C (stereo partly drawn),4680
2,Cc1nn(Cc2ccccc2)c(C)c1C(=O)NCCCN1CCCC1=O,3680
3,Cc1nnc(SCc2ccc(C(=O)c3ccc(Cl)cc3)o2)n1-c1ccccc1,6940
4,O=C1/C(=C/c2ccc3c(c2)OCO3)Oc2cc(OCC(=O)N3CC(O)C[C@H]3C(=O)O)ccc21 (stereo partly drawn),5670
5,Cc1ccc(N(Cc2ccc(C(=O)Nc3ccccc3C(=O)NCc3ccco3)cc2)S(C)(=O)=O)cc1C,25100 (active)
6,Cc1[nH]c2ccccc2c1C(=O)CN1CCCC(C)C1 (stereo not drawn),3780
7,CC1CCCC(NC(=O)c2cccc(N3CCCC3=O)c2)C1C (stereo not drawn),2560
8,CC(C)NC(=O)C1(C)CCCCN1Cc1cccc(C(F)(F)F)c1 (stereo not drawn),3020
9,O=C(NC1CCCC1)c1ccc(Br)s1,17100 (active)
10,CN(C)C(=O)c1cccn(Cc2cccc(C(F)(F)F)c2)c1=O,4630
11,CCc1ccc(NC(=O)C(=O)NNC(=O)c2cccs2)cc1,5780
12,CC(=O)c1c(C)oc2ccc(NS(=O)(=O)c3ccccc3)cc12,5190
13,CCOC(=O)C1CCN(C(=O)/C=C/c2cc(OC)c(OC)c(OC)c2)CC1,2640
14,CCCCC(O)C1=C[N+](=O)CC=C1 (stereo not drawn),4270
15,O=C(/C=C/c1ccc(Cl)cc1)N1CCN(c2ccccc2[N+](=O)[O-])CC1,2480
16,COc1ccccc1N1CCN(C(=O)c2cc(-c3ccc(Cl)c(Cl)c3)on2)CC1,16600 (active)
17,CCc1ccnc(NS(=O)(=O)c2ccc3c(c2)OCCO3)c1,6030
18,O=CNc1cc(-c2ccc(C(=O)N3CCOCC3)cc2)cn2c(-c3ccc(F)cc3)cnc12,4100
19,COc1ccc(C(=O)Nc2cc(S(=O)(=O)N3CCCC3)ccc2Cl)cc1,3660
20,Cc1c(C(=O)Nc2ccccc2Cl)oc2ccc(S(=O)(=O)N3CCC4(CC3)OCCO4)cc12,22400 (active)
21,CCOC(=O)C1=CCC(c2ccc(F)cc2)N(S(=O)(=O)c2ccc(C)cc2)C1 (stereo not drawn),6000
22,COc1ccc(N2CCN(CCNC(=O)c3nnc(Cc4c(F)cccc4Cl)o3)CC2)cc1,24000 (active)
23,Cc1c(S(=O)(=O)NCc2ccccc2)c(=O)n(C)c(=O)n1C,4270
24,Cc1ccc(CNC(=O)CSc2nnc3c(n2)[nH]c2ccc(F)cc23)cc1,5580
25,O=C1C(=O)N(c2ccccc2)c2ccccc21,22200 (active)
